Screening results: PubChem BioAssay, National Center for Advancing Translational Sciences (NCATS)
A selection: hits, their analogues and other compounds. The true share with any hit is near 9.2%.
NPC1 promoter act – activates the NPC1 promoter. Huh7 NPC1 promoter luciferase reporter, 24 h. Potency, µM (highest dose often 9.22 µM), for the others: at the highest dose activation, usual class: activators. hit rate 2.4% among 320,000; note: % of control where 0% means no effect; nearly all actives have a fitted effect of over 60% in size
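Huh7 reporter cells (NPC1 promoter driving luciferase) are dosed with compound for 24 h at 37 °C, 5% CO2; luciferase detection reagent is then added and luminescence measured after 10 min at ambient temperature.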
ELG1 genotoxic – inducers of genotoxicity in HEK293T ELG1-luciferase cells | HEK293T ELG1-luciferase reporter, luminescence, 16 h | AID 504466 | hit rate 1.3% among 330,000 | Potency, µM (doses to about 46 µM), inactives show at the top dose activity change, positive = activation, most hits filed as activators; note: % of control where 0% means no effect; nearly all actives have a fitted effect of over 60% in size
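Step 1: seed 2,000 HEK293T ELG1-luciferase cells per well. Step 2: add compound or DMSO, incubate 16 hr at 37 °C. Step 3: ONE-Glo, 30 min at room temperature, read luminescence.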
FLuc counter – firefly luciferase modulation, counter-screen for miR-21 project; P08659; purified FLuc, Km substrates, luminescence inhibition; Potency, µM (titrated, usually from 57.5 µM), without a hit: at the highest dose activity change, negative = inhibition, actives largely listed as inhibitors; hit rate 6.9% among 360,000; AID 588342;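 note: plate controls were vehicle for no effect and reference inhibitor for full effect; nearly all actives have a fitted effect of over 55% in size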
Target sequence (P08659 whole entry, looked up): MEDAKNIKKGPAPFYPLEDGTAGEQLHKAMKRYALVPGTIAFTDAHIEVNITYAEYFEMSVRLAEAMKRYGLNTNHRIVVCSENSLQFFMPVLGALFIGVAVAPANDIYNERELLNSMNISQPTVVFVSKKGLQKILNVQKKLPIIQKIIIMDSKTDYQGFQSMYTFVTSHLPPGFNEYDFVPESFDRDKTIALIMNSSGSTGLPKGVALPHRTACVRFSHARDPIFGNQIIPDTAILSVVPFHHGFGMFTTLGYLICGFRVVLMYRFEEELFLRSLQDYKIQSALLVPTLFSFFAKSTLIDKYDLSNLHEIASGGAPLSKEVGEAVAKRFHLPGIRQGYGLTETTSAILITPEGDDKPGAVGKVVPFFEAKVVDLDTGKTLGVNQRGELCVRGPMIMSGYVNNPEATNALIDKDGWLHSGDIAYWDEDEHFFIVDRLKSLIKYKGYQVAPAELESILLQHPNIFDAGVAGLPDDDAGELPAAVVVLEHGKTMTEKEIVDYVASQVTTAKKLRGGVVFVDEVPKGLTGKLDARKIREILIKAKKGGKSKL
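Purified P. pyralis luciferase (10nM final) with 10uM D-luciferin and 10uM ATP (Km levels) in 50mM Tris acetate pH 7.5, 10mM Mg acetate, 0.01% Tween-20, 0.05% BSA; qHTS 6-point titration, ~60 µM downward; luminescence read.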
Rab9 prom act – activates the Rab9 promoter; Huh7 Rab9 promoter-luciferase reporter, luminescence, 24 h; Potency, µM (series often up to 9.22 µM), for the others: at the top dose activation, negative = inhibition, usual class: activators; hit rate 2.8% among 320,000; note: % of control where 0% means no effect; nearly all actives have a fitted effect of over 60% in size
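Cell-based reporter: Huh7 stable for Rab9 promoter-driven luciferase, plated in reduced-serum medium with 10% FBS at 1500 cells/well, compound-treated 24 h at 37 °C, luminescence read after 10 min reagent.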
ELG1 DNA repair – blocks ELG1-dependent DNA repair in HEK293T cells | HEK293T ELG1-luciferase reporter, luminescence, 16 h; DNA damage induced by 5-fluorouridine | Potency, µM (doses to about 46.1 µM), for the others: at the top dose activity change, negative = inhibition, hits mostly inhibitors | hit rate 2.3% among 330,000 | AID 504467; note: % is set by controls: 0 for no effect and ±100 for the full control effect; nearly all actives have a fitted effect of over 55% in size
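Quantitative HTS, concentration-response format. 2,000 cells/well co-treated with 5-fluorouridine and compound, 16 hr in 5% CO2 at 37 °C; ONE-Glo luminescence read after 30 min.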
SMN2 splice up – increases expression of the SMN2 splice variant; HEK293 SMN2-luciferase splicing reporter, luminescence, 30-36 h; Potency, µM (series often up to 46.1 µM), for inactives: at the highest dose activity change, positive = activation, actives largely listed as activators; hit rate 2.8% among 210,000; note: % of control where 0% means no effect; nearly all actives have a fitted effect of over 55% in size
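HEK293 cells carry an SMN2 minigene-luciferase reporter in which exon 7 inclusion puts luciferase in frame. Cells were seeded at 2000 cells/well, attached for 10-12 hours, then exposed to compounds for 30-36 hours at 37C before ONE-Glo luminescence.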
The depositor's hits bear a star; ? = inconclusive; . = no result shown; [ ] = remark or other dose. Calls come from the whole dose curve; as a rule, active = well fitted curve in the direction sought with a large enough effect; inconclusive = small, poorly fitted or top-dose-only effect, or another doubt; inactive = no such curve, though single readings can be large; an effect the other way counts as inactive or inconclusive. Potency is the fitted concentration of half-maximal effect.

SMILES | NPC1 promoter act | ELG1 genotoxic | FLuc counter | Rab9 prom act | ELG1 DNA repair | SMN2 splice up
CC1=C(C(=O)Nc2ccc(C)cc2C)C(c2ccc(C)o2)NC(=S)N1 (stereo not given) | -3.1% | -1.9% | 6.7% | -4.9% | 0.1% | -9.0%
CCOC(=O)/C=C/C(=O)N1CCN(C(=O)/C=C/C(=O)OCC)CC1 | -2.3% | 4.1% | -2.5% | 0.7% | 9.3% | .
N/C(=N\OC(=O)c1ccc(Cl)cc1)c1nonc1N | -0.7% | 17.2% | 1.69µM* | -9.8% | 26.0% | 17.3%
CC(C)CN(C)C(=O)CCc1nnc(Cc2cccc(C(F)(F)F)c2)o1 | ? | ? | 23.9µM* | 2.82µM* | ? | .
Cc1ccc(NC(=O)Cc2nnc(SCC(=O)Nc3ccc(N4CCOCC4)cc3)n2C)cc1 | 2.0% | 5.3% | 12µM* | -0.2% | 10.0% | .
CCN(CC(=O)Nc1ccccc1SC)Cc1nc2ccccc2c(=O)[nH]1 | -0.3% | -3.3% | 5.5% | -17.0% | 3.9% | .
CCN(C(=O)COc1ccc(N(C)S(=O)(=O)c2ccc(NC(C)=O)cc2)cc1)C1CCCCC1 | . | -0.2% | . | . | 20.6µM* | .
COc1ccc(-c2cc(C(=O)NCCc3ccc(S(N)(=O)=O)cc3)c3ccccc3n2)cc1 | 4.3% | -16.5% | 7.57µM* | 26.0% | ? | -12.2%
O=C(CSc1nccn1Cc1ccco1)Nc1cccc(F)c1 | 17.1% | 9.4% | -3.9% | 25.9% | 10.5% | .
O=C(NCCOc1ccccc1)c1ccccc1NC(=O)C1CCCO1 (stereo not given) | 3.98µM* | 9.5% | ? | 2.24µM* | ? | 11.2µM*
O=C(Nc1ccn(-c2ccccc2)n1)c1ccccc1Br | ? | ? | ? | 26.6% | ? | 15.8µM*
O=C(Cc1ccccc1)Nc1ccnn1C1CCN(Cc2nccs2)CC1 | -6.6% | -3.6% | 2.4% | 3.1% | 4.5% | .
O=C(c1cc(-c2cccc(O)c2)on1)N1CCCCCC1 | ? | 13µM* | 8.49µM* | -0.5% | ? | .
O=C(Nc1cccnc1)C1OCCc2ccccc21 (stereo not given) | 11.9% | -2.1% | 6.0% | 1.3% | 4.1% | 2.2%
NC(=O)c1ccc2nc(NC(=O)c3ccc(N)cc3)sc2c1 | ? | 16.3% | 3.01µM* | ? | ? | ?
O=C(/C=C/c1ccco1)NCc1ccccn1 | -0.2% | 5.2% | -10.2% | 10.8% | ? | 9.8%
COC(=O)c1ccc2[nH]c3c(c2c1)CC(C)CC3 (stereo not given) | 20.1% | ? | 12µM* | 11.4% | ? | .
COc1ccc(S(=O)(=O)N(CCc2ccccc2)CC(=O)NCc2ccccc2)cc1OC | . | . | -10.4% | . | . | -12.8%
Cc1ccc(C(=O)Nc2cccc(NC(=O)c3cccs3)c2)c(C)c1 | 0.1% | -6.8% | 12µM* | 6.2% | -18.1% | .
CCC(C)NC(=O)c1ccc(NS(=O)(=O)c2ccc3[nH]c(=O)[nH]c3c2)cc1 (stereo not given) | 13.5% | ? | 16.9µM* | 1.1% | ? | .
CC(C)(C)c1ccc(-c2nnc(N)o2)cc1 | 2.82µM* | ? | 6.01µM* | 2.82µM* | ? | .
O=C(NCc1cccs1)C1CC(=O)N(c2ccc(Cl)cc2)C1 (stereo not given) | 1.4% | -1.2% | -0.2% | 3.6% | -6.9% | -9.2%
O=S(=O)(Nc1cccnc1Cl)c1ccc(F)cc1 | 0.6% | -4.8% | -1.0% | -4.0% | -10.0% | .
Nc1ccc(N=Nc2ccccc2)c(N)c1 | . | . | . | . | . | 28.2µM*
COc1ccc(NC(=O)CN(C)C(=O)C(Sc2ccccc2)c2ccccc2)cc1 (stereo not given) | 1.5% | -2.1% | -7.5% | -9.0% | ? | .
COc1ccc(/C=N/NC(=O)c2cc(-c3cccnc3)nc3ccccc23)c(OC)c1 | 0.8% | 0.3% | -14.1% | -5.7% | 3.7% | -26.7%
CC(=O)c1c(C)[nH]c(C(=O)CSc2nnc(-c3ccco3)n2Cc2ccccc2)c1C | 1.8% | -14.3% | -6.3% | -7.7% | ? | -18.0%
CCn1c(SCC(=O)c2ccccc2)nnc1-c1cccs1 | ? | ? | 9.53µM* | ? | ? | 7.7%
